test: reducers of endogenous Her2 protein level, primary screen, SKBR3 breast tumor cells, AlphaScreen, ATP viability (AID 461); settings: 18-24 h, measured here: SKBR3 viability, ATP luminescence, at 10 µM;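 also: percent of carrier control wells set as 100% viability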

Point of comparison: CCOC(=O)c1nnc(-c2ccccc2)o1, viability 101%. Against it:
- CC(=O)Nc1ccc(S(=O)(=O)N2CCN(C(C)CCc3ccccc3)CC2)cc1 (stereo not given) — lower, 74%
- COc1ccc(NC(=O)Nc2cc(C)ccc2OC)cc1 — the same, 101%
- O=C(CNS(=O)(=O)c1ccc(Br)s1)N1CCCC1 — higher, 118%
- Cn1c(=N)n(CC(=O)O)c2ccccc21 — higher, 108%
- CC(C)(C)Nc1nc(OCC(F)(F)F)nc(OCC(F)(F)F)n1 — higher, 108%
- COc1cc(CC(=O)Nc2ncc(C)s2)cc(OC)c1OC — higher, 109%
- Cc1ccc(NC2=NC3(CCCCC3)N=C(N)N2)c(C)c1 — higher, 114%
- C=CCSc1nnc(-c2ccccc2NC(C)=O)c(=O)[nH]1 — higher, 106%
- CC1CCN(CCCNC(=O)c2cn(C)c3ccc(S(=O)(=O)N4CCCC4)cc3c2=O)CC1 — lower, 90.5%
- C=CCOc1ccc(/C(O)=C2\C(=O)C(=O)N(CCOC)C2c2cccnc2)cc1 (stereo not given) — lower, 99%
- Cc1cccc(C(=O)N2CCC(n3nnc4cc(F)ccc43)CC2)c1 — lower, 95%
- CC(C)Oc1ccc(N2CC(C(=O)Nc3ccccc3F)CC2=O)cc1 (stereo not given) — the same, 101%
- O=C(CSc1ncc(-c2ccc(F)cc2)[nH]1)N1CCCCC1 — lower, 91%
- CCCNC(=O)Nc1ccccc1C(=O)Nc1ccc(OC)cc1 — lower, 85%
- COc1ccccc1OCC(=O)NCC1CCCCC1 — lower, 94.5%
- Cc1ccccc1NC(=O)CSc1nc(N)c(C#N)c(-c2cccs2)c1C#N — higher, 115%
- c1ccc(CCc2nc(-c3cccnc3)no2)cc1 — lower, 86.5%
- COc1cc(NC2=CC(=O)CC(C)(C)C2)cc(OC)c1 — lower, 77%
- Cc1ccccc1CN1CCN(CC(=O)NCc2ccccc2)C1=O — higher, 113%
- CCC(c1nnc(SCC(=O)NCC2CCCO2)n1Cc1ccccc1)N(C)C (stereo not given) — lower, 98.5%
- Cc1ccc(N2CC(C)Cn3c2nc2c3c(=O)n(CC(=O)OCc3ccccc3)c(=O)n2C)cc1C (stereo not given) — lower, 86.5%
- CCNC(=O)c1ccc(NS(=O)(=O)c2ccccc2)cc1 — higher, 124%
- CCOc1ccc(-c2nc(C#N)c(N3CCCCCC3)o2)cc1 — higher, 138%
- Cc1ccc(NS(=O)(=O)c2cn(C)cn2)cc1 — lower, 95%
- Fc1ccccc1-c1nc(-c2ccccc2)no1 — lower, 85.5%
- CCOC(=O)C1=C(C)NC(C)=C(C(=O)OCC)C1c1cc(N)ccc1OC(F)F — lower, 78.5%
- COc1ccccc1C1/C(=C(\O)c2c(C)nc3c(C)cccn23)C(=O)C(=O)N1CCCN(C)C (stereo not given) — higher, 102%
- CCOC(=O)C1CCCN(Cc2nc(N)nc(Nc3ccc(C)cc3)n2)C1 (stereo not given) — lower, 99.5%
- ON1C2CCCCC2N(O)C1c1c(F)c(F)c(F)c(F)c1F (stereo not given) — lower, 89.5%
- CCOc1ccc(CN2C(=O)c3ccccc3C2C(=O)NCc2cccnc2)cc1 (stereo not given) — lower, 96%
- CCOc1ccccc1NC(=O)CN(c1ccc(C)cc1)S(=O)(=O)c1c(C)noc1C — higher, 133%
- CCCOc1ccc([C@@H]2C3CN(C(=O)OCC)CC=C3C(C#N)=C(N)C2(C#N)C#N)cc1OC (stereo not given in full) — lower, 88%
- COc1ccc(C2=NOC(C(=O)NCc3ccc(F)cc3)C2)cc1OC (stereo not given) — lower, 95.5%
- COc1cc(C2CC(=O)NC3=C2C(=O)CC(C)(C)C3)ccc1O (stereo not given) — lower, 89.5%
- CCOc1ccc2[nH]c(=O)c(CN(Cc3nnnn3CCc3ccccc3)CC3CCCO3)cc2c1 (stereo not given) — lower, 78.5%
- Cc1cc(C)c2cc3c(ccn3C3OC[C@H](O)[C@H](O)[C@H]3O)cc2n1 (stereo not given in full) — lower, 95%
- N[C@@H](Cc1ccccc1)c1nnc2sc(SCc3ccccc3)nn12 — lower, 90%
- CCC(C)NC(=O)C1(C)CCC(=O)N1Cc1ccccc1OC (stereo not given) — lower, 100%
- Cc1cc(Nc2ccc(C(=O)O)cc2)n2nc(C)nc2n1 — the same, 101%

Reference: PubChem BioAssay
